# Hits are enriched below; roughly 31% of the tested compounds scored in any of these assays.
# CYP2C9 inh = inhibitors of human CYP2C9 | P11712 | CYP2C9 Supersomes, luciferin-H conversion, luminescence | inhibition, % at 5 µM | hit rate 20% among 96,000;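 active means blocking of liver enzyme CYP2C9 beyond about 50% at 5 µM, limit read from the data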
# Target sequence (P11712 whole entry, looked up): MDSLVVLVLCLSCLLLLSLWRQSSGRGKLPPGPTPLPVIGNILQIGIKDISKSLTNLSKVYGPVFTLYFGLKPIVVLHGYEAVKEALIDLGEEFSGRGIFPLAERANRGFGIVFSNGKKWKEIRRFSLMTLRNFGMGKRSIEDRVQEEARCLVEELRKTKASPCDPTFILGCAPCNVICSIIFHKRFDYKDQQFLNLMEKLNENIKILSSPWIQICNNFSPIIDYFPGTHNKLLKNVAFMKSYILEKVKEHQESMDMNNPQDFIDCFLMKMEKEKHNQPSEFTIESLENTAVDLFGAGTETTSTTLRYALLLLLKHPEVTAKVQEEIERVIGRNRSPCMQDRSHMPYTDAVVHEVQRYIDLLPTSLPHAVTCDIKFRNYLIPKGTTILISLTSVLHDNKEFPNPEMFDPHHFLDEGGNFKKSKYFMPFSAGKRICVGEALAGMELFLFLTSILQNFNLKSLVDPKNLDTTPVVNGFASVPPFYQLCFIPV
# CYP2C9 act = CYP2C9 (human) activation. AID 1024. hit rate 1.4% among 96,000. activation factor at 5 µM. recombinant CYP2C9, luciferin-H conversion, luminescence; stronger effect = higher value; factor 1 = untreated enzyme, 0 = blocked. P11712;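 active means activation factor of 2 or more for CYP2C9 at a 5 µM dose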;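 further: 0 = sulfaphenazole-blocked wells and 1 = vehicle-only wells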
# CYP2C19 activ = cytochrome P450 2C19 (human) activation | 96,000 tested, under 10 active | recombinant CYP2C19, luciferin-H EGE luminescence; stronger effect = higher value; 0 = fully inhibited enzyme, 1 = untreated enzyme | P33261 | AID 1025 | activation factor at 5 µM;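 active means activation factor of at least 2 at 5 µM in the primary screen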;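 further: 0 = wells with 2.5 mM tranylcypromine and 1 = vehicle-only wells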
# CYP2C19 inh = human CYP2C19 inhibition; P33261; CYP2C19 Supersomes, luciferin-H EGE luminescence, 30 min; inhibition, % at 5 µM; hit rate 21% among 96,000; AID 778;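 active means CYP2C19 inhibition above a set limit at 5 µM in the primary screen, cut at about 50% in these data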;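 further: plate controls were negative control wells for no effect and 2.5 mM tranylcypromine positive control for full effect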
# PLAP act = activates human placental alkaline phosphatase | activation fold at 20 µM | P05187 | hit rate 1.2% among 96,000 | purified PLAP enzyme, luminescent substrate read-out; stronger effect = higher value; in the data active means activation fold above about 2
# Numbers without * were called inactive; . = not tested or not shown.
SMILES,CYP2C9 inh,CYP2C9 act,CYP2C19 activ,CYP2C19 inh,PLAP act
COc1cc2c(=O)n(CC3CCCO3)c(=O)n(CC(=O)Nc3ccc(F)cc3F)c2cc1OC (configuration not stated),44,0.6,0.9,15,1.3
O=S(=O)(Nc1ccc2c(c1)OCO2)c1cccs1,66*,0.3,0.1,91*,1.1
CCOC(=O)C1=C(CN2CCC(C)CC2)NC(=O)NC1c1ccc(Cl)cc1 (configuration not stated),89*,0.1,0.2,78*,0.7
COc1cccc(C2=CC(c3cccc(OC)c3OC)n3nnnc3N2)c1 (configuration not stated),90*,0.1,0,98*,1.1
COc1ccc(N/C(C)=C2/C(=O)C(=O)N(CCO)C2c2ccc([N+](=O)[O-])cc2)cc1 (configuration not stated),-12,1.1,1,-1,1.7
CCN(CC)C(=O)CSCC(=O)Nc1ccccc1,-3,1,0.4,57*,0.8
COc1cccc(NC(=O)CC2SC(=Nc3ccccc3)NC2=O)c1 (configuration not stated),70*,0.3,0.4,63*,1.5
Cc1ccc(S(=O)(=O)N2CCN(S(=O)(=O)c3ccc4c(c3)OCCO4)CC2)cc1,-10,1.1,1.1,-14,0.9
COc1ccc(CCNC(=O)CN2CCN(Cc3ccc(F)cc3)C2=O)cc1OC,17,0.8,1,1,1.6
COC(=O)c1ccccc1NC(=O)CN(C1CCCCC1)S(C)(=O)=O,42,0.6,0.6,40,0.9
Cc1cc(C)nc(/N=C(\N)C2=C(O)CC(C)(C)CC2=O)n1,13,0.9,0.8,23,1.5
N#Cc1c(SCC(N)=O)nc2c(c1-c1ccc(O)cc1)CCCC2,-32,1.3,1.1,-7,1.1
CCOC(=O)C1=C(Cc2ccc(OC)cc2)C(=O)c2ccccc2C1=O,55*,0.5,0.4,56*,0.9
c1ccc(-n2ncc3c(NCc4ccco4)ncnc32)cc1,59*,0.4,0.5,50*,0.9
COc1ccc(CN=Cc2c(C(F)(F)F)[nH][nH]c2=O)cc1,13,0.9,0.9,11,1.1
CCC1CCCCN1Cc1ccc(OC)c(C)c1C (configuration not stated),6,0.9,0.8,18,0.9
CN(C)CCCNC(=O)CC(c1ccccc1)c1ccccc1O (configuration not stated),-17,1.2,1.2,-18,1
OC(CNCc1ccco1)Cn1c2ccc(Br)cc2c2cc(Br)ccc21 (configuration not stated),5,0.9,1,-1,1.1
Cc1sc2nc(CN3CCOCC3)nc(NS(=O)(=O)c3ccccc3)c2c1C,46,0.5,1.2,-24,1.5
COc1ccc2[nH]c(C(=O)O)c(NS(=O)(=O)c3ccc(Cl)s3)c2c1,99*,0,0.2,79*,2.2*
Oc1cccc2ccc(Nc3ccccn3)nc12,0,1,1,0,0.6
CC1=NN(C(=O)c2csc(C)c2)C(O)(C(F)(F)F)C1 (configuration not stated),20,0.8,0.6,44,1.2
O=C(NC1CCCCC1)c1ccc(S(=O)(=O)NCc2cccnc2)cc1,24,0.8,1,1,0.9
O=C(CSc1nnc(COc2ccc(Cl)cc2)o1)N1c2ccccc2CCc2ccccc21,74*,0.3,0.7,28,1
COc1ccc(S(=O)(=O)NCCSC(C)(C)C)cc1Cl,-191,2.9*,0.7,32,0.7
SMILES,CYP2C9 inh,CYP2C9 act,CYP2C19 activ,CYP2C19 inh,PLAP act
O=C(NCCc1ccc(Cl)cc1)C1CCN(S(=O)(=O)N2CCC3(CC2)OCCO3)CC1,33,0.7,0.2,77*,1.1
NC(=O)C1CCN(C(=O)CSc2nc3c(c(-c4ccccc4)n2)CCCC3)CC1,73*,0.3,0.9,14,1.4
COc1ccc(-c2nnn(CC(=O)c3ccccc3)n2)cc1OC,-61,1.6,0.4,59*,1.4
CC1Cc2ccccc2N1C(=O)CSc1nnnn1C(C)C (configuration not stated),52*,0.5,0.6,40,1.4
O=C(CSc1nnc(-c2ccco2)c(-c2ccco2)n1)Nc1ccccc1,73*,0.3,0.7,28,1.1
COc1ccc(NC(=O)CCC2COc3ccccc3O2)c(OC)c1 (configuration not stated),26,0.7,0.2,83*,0.7
CC(=O)Nc1ccc(NC2=CC(=O)CC(C)(C)C2)cc1,23,0.8,1.1,-8,0.9
Cc1cc(C(c2ccc(C)o2)c2ccc(C)o2)c(O)c([N+](=O)[O-])c1,95*,0,0.4,65*,1
O=C(NCCc1c[nH]c2ccc(Cl)cc12)c1cccnc1,87*,0.1,0.1,91*,0.7
Cn1c(=O)c2c(nc(CN3CCN(CCO)CC3)n2Cc2cccc3ccccc23)n(C)c1=O,35,0.7,0.6,41,1.9
O=C(NCc1ccco1)c1cc(-c2ccco2)on1,-58,1.6,1,-3,0.9
CCCn1nnc(NC(=O)c2ccc(-c3ccccc3)cc2)n1,7,0.9,0.8,25,0.9
Cc1cccn2c(=O)c(/C=C(\C#N)S(=O)(=O)c3ccccc3)c(N3CCC(C(N)=O)CC3)nc12,82*,0.2,0.7,30,1.6
CCN(CC)S(=O)(=O)c1ccc(C(=O)Nc2ccc3c(c2)OCCO3)cc1,24,0.8,0.8,15,0.7
O=C(CN1C(=O)NC2(CCCc3ccccc32)C1=O)N1CCc2ccccc2C1 (configuration not stated),59*,0.4,0.5,54*,1.5
CCOCCOC(=O)C1=C(C)N(C)C(=O)NC1c1ccccc1Cl (configuration not stated),12,0.9,0.5,54*,1.2
Cc1cc2c(=O)n(CC(=O)N3CCN(c4ccc(F)cc4)CC3)cnc2s1,-2,1,1,-4,1
Cn1c(=O)c(C(=O)CSc2nnc(Nc3ccccc3)s2)c(N)n(Cc2ccccc2)c1=O,72*,0.3,1,3,1
O=S(=O)(Nc1ccccc1F)c1ccc2nsnc2c1,38,0.6,0.4,63*,0.9
CC12CC(NC(=O)N1c1cccc(C(=O)Nc3ncn[nH]3)c1)c1ccccc1O2 (configuration not stated),27,0.7,1,5,1.2
COC(=O)CCC(=O)Nc1sc(C)c(C)c1C(N)=O,2,1,1.1,-6,1.1
Cn1c(=O)n(C)c2cc(S(=O)(=O)NCCO)ccc21,-43,1.4,1.2,-21,1.1
O=C(Nc1cccc(-c2nc3cc(Cl)ccc3o2)c1)C1CCCO1 (configuration not stated),71*,0.3,0.5,48,1.3
CCC(=O)Nc1ccccc1Nc1cc(C#N)c(C#N)cc1[N+](=O)[O-],24,0.8,0.3,69*,1
C=CCOC(=O)C(C#N)c1nc2ccccc2nc1N1CCC(C(=O)OCC)CC1 (configuration not stated),56*,0.4,0.7,26,1
COc1cc(NC(=S)N2CCN(C(c3ccccc3)c3ccccc3)CC2)cc(OC)c1,38,0.6,0.7,32,1.2
CC(C)(C)NC(=O)C(c1ccccc1)N(C(=O)c1csnn1)C1CC1 (configuration not stated),9,0.9,0.8,22,1.3

# Compound activity as filed in PubChem BioAssay.
